These results are taken from PubChem BioAssay (NCATS).

Records with an inconclusive call do not appear. A call without a number means that no potency is given here. Calls of active or inactive are those of the source. Calls follow the shape of the dose curve; as a rule, active = well fitted activation curve with a large enough effect; inconclusive = small, poorly fitted or top-dose-only effect; inactive = flat fitted curve, though single readings scatter.

The assay is described as follows: Primary redox qHTS assay for identification of artifact compounds. (AID 1845223). The conditions noted are these: Amplex Red/HRP redox cycling with DTT, fluorescence; series mostly up to 53.8 µM. The procedure, abridged:
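Amplex Red (25 uM) and HRP (250 mU/mL) in HBSS, with compounds for 15 min, then 250 uM DTT for 30 min, room temperature, dark. Fluorescence 525/598 nm read; normalized to DMSO and 10 uM DA3003; Hill fit.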
Turning to `Clc1ccc(Nc2nc3ccccc3c3nc(C4CCCCC4)[nH]c23)cc1Cl`, the Potency result was “inactive”. The entry for `COc1cc(C[C@H]2C(=O)OC[C@@H]2Cc2ccc(OC)c(OC)c2)ccc1O` is “inactive”; for `C[C@@H](NC(=O)c1ccc(C#Cc2cccc(F)c2)cn1)C(C)(C)O` it is “inactive”; for `O=C(Nc1ncc([N+](=O)[O-])s1)c1ccccc1O` it is “inactive”. Take `O=C(CNC(=O)c1cccc(C(F)(F)F)c1)N[C@@H]1CCN(Cc2ccc(Cl)cc2)C1`: the Potency entry was “inactive”. For `CC1OC(=O)C[C@@H]2C(C(=O)O)=CO[C@@H](O[C@H]3O[C@H](CO)[C@@H](O)[C@H](O)[C@H]3O)[C@H]12` (some centres not stated), the Potency entry is “inactive”. As for `COC(=O)c1ccc2c(c1)nc(NC(=O)c1ccccc1)n2CCCc1ccccc1`, the Potency result was “inactive”.
